A selection: hits, their analogues and other compounds. The true share with any hit is near 2.4%.
PPC-1+TRAIL kill: PPC-1 cancer cell killing with TRAIL present; PPC-1 cells + TRAIL, ATPLite viability luminescence; AID 1443; cell killing (% activity), % at 4 µM or 5 µM; 220,000 compounds, 0.41% hits;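 active = cell killing above 50% in the first pass at 4 µM, then a duplicate retest at 5 µM averaging 50% or more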;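 also: plate controls were cells with TRAIL plus DMSO for no effect and medium-only wells lacking cells for full effect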
C8 TRAIL sens: caspase-8 TRAIL sensitization; inhibition (viability loss, TRAIL sensitization), % at 10 µM; NB7+C8 cells + TRAIL, ATPlite viability luminescence; 360,000 compounds, 1% hits;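 active = compounds causing at least 50% loss of cell viability in the single-dose screen, relative to plate controls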
STAT1 inh: reduces IFN-gamma driven STAT1 reporter signal. NIH 3T3 STAT1-luciferase reporter, luminescence. inhibition, % at 5.5 µM. 200,000 compounds, 0.35% hits;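 active = inhibition above a set limit, the mean inhibition across all tested compounds plus 3 SD, cut at about 34% in these data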;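 also: 0% = IFN-gamma with DMSO and 100% = IFN-gamma with 300 µM nifuroxazide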
STAT3 inh: inhibitors of IL-6 induced STAT3 signaling; U3A cells, IL-6 STAT3-luciferase reporter, luminescence; host cell line lacks STAT1; inhibition, % at 5.5 µM; 190,000 compounds, 0.89% hits; AID 862;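 active = inhibition above the mean inhibition across all screened compounds plus 3 SD, cut at about 44% in these data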;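 also: 0% = DMSO only wells and 100% = 100 µM nifuroxazide control wells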
HSP90 inh: inhibitors of HSP90 luciferase refolding in rabbit reticulocyte lysate | luciferase refolding luminescence, 3 h | AID 1789 | 290,000 compounds, 0.91% hits | inhibition, % at 5.6 µM;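 active = inhibition above the screen-wide mean plus 3 SD, computed separately per campaign, cut at about 16% in these data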;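 also: 0% = DMSO wells and 100% = 60 µM geldanamycin wells; inhibitors lower the luminescence because luciferase stays unfolded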
HSF1 inhib: HSF1 inhibition; NIH3T3-HGL HSE-luciferase, MG132-induced, luminescence 8 h; active compounds read low; activity change, negative = inhibition, % at 7.5 µM (by protocol); 300,000 compounds, 0.77% hits; AID 2098;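 active = more than half of replicate wells show activity change below -50%, luminescence cut by over half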;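 also: luciferase reports HSF-1 transcriptional activity via heat shock element; 0% = median of DMSO wells and -100% = zero luminescence signal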
Numbers without * were called inactive; . = no result shown.

SMILES | PPC-1+TRAIL kill | C8 TRAIL sens | STAT1 inh | STAT3 inh | HSP90 inh | HSF1 inhib
COc1ccc(Cl)cc1NC(=O)CSc1nc2[nH]ncc2c(=O)[nH]1 | . | -9 | . | . | . | .
COc1ccc(C(=O)Nc2ccccc2C(=O)Nc2cc(C)ccn2)cc1 | . | 68* | . | . | 0 | 14
C(=N\NC1=Nc2cccc3cccc1c23)/c1ccccc1 | 32 | 50* | -89 | -49 | -1 | 18
N/C(=N\OC(=O)C12CC3CC(CC(C3)C1)C2)c1ccncc1 | -13 | 20 | . | . | -2 | 15
COc1ccc(Cn2nnnc2C(c2cc(OC)ccc2OC)N2CCC(C(N)=O)CC2)cc1 (centres undefined) | 6 | 6 | -13 | -7 | 5 | -7
COc1ccc(N=[N+]([O-])c2ccc(OC)cc2)cc1 | . | 67* | . | . | . | .
Cc1ccc(C(=O)C2=C(O)C(=O)N(Cc3ccccc3)C2c2cccnc2)o1 (centres undefined) | 2 | 1 | 37* | 6 | -3 | -2
O=C1OCC/C1=C\NCCCCCCCCN/C=C1\CCOC1=O | . | -6 | . | . | . | .
O=C(OCc1cccc(C(F)(F)F)c1)c1cc(S(=O)(=O)N2CCOCC2)ccc1F | . | 72* | . | . | . | 1
Cc1cccc(Nc2nc(N)nc(CCl)n2)c1C | 39 | 94* | . | . | -4 | -2
Cc1ccc(C2CCN(C(=S)NC(C)(C)C)C2)cc1 (centres undefined) | -2 | 15 | -33 | 6 | -5 | -66*
COC(=O)c1ccc(NC(=O)C(=O)N2CCCC2)cc1 | -4 | 25 | -28 | -1 | 16* | 6
O=C1c2cccc3c([N+](=O)[O-])ccc(c23)C(=O)N1c1nccs1 | -5 | 53* | 10 | 6 | 4 | 20
O=C(Oc1ccccc1N1C(=O)C2CC=CCC2C1=O)c1ccc(Br)cc1 (centres undefined) | 7 | -9 | 10 | -7 | -4 | 0
Clc1ccc(-c2nc(-c3cnccn3)no2)cc1 | 25 | 53* | . | . | -5 | 24
Cc1ccc(S(=O)(=O)N2CCN(C(=O)c3cccc(F)c3)CC2)cc1 | 8 | 0 | 3 | -8 | 1 | -54*
C/C(=N\NC(=O)c1ccccc1[N+](=O)[O-])c1ccc(Br)s1 | 4 | -5 | 10 | 2 | 3 | 14
Brc1cccc(OCCCCn2cncn2)c1 | . | -15 | . | . | 3 | 1
CCCN1CCN(C(=O)c2cc(COc3ccc4ncccc4c3)on2)CC1 | 8 | 8 | 15 | 34 | -3 | -57*
CN(C)c1ccc(Nc2ncnc3ccc(Br)cc23)cc1 | . | -6 | . | . | -3 | -53*
CCN1CCN(C(=O)c2ccc3c(c2)N(Cc2ccccc2)C(=O)c2ccccc2S3=O)CC1 (centres undefined) | . | -12 | . | . | -5 | -4
CC(C)Oc1ccc(CN2CCC2(C)C(=O)NCc2cccc3ccccc23)cc1 (centres undefined) | . | 9 | . | . | . | .
O=C1Nc2ccccc2C(=O)N(c2ccc3c(c2)OCCO3)C1C(=O)NC1CC1 (centres undefined) | . | 17 | . | . | . | .
Cc1ccc(NC(=O)c2ccccc2)s1 | 11 | 53* | -18 | 39 | 2 | 20
C=CCNC(=O)c1ccc2c3n(nc2c1)-c1ccc(Cl)cc1CO3 | . | 23 | . | . | . | 23
SMILES | PPC-1+TRAIL kill | C8 TRAIL sens | STAT1 inh | STAT3 inh | HSP90 inh | HSF1 inhib
COc1ccc2nc(C)cc(N/N=C/c3ccc(F)cc3)c2c1 | . | 93* | . | . | -3 | 12
CN(C)c1cc(Nc2ccc(O)cc2)c([N+](=O)[O-])c2nonc12 | 0 | -6 | . | . | -5 | -25
Cc1nc(SCc2nnc(-c3ccc(Cl)cc3)o2)c2c3c(sc2n1)CCC3 | 14 | . | . | . | . | .
O=C1CCCCC(=O)[C@H](OC(=O)c2ccccc2)C[C@H](c2ccccc2)O1 | . | 67* | . | . | . | .
Cc1ccc(CS(=O)(=O)c2ncc(Cl)c(C(=O)Nc3ccc(OC(F)F)cc3)n2)cc1 | . | 88* | . | . | -1 | 11
CCOC(=O)c1ccc(N=c2sc(C(=O)OC)cc(=O)n2-c2ccc(C(=O)OCC)cc2)cc1 | -4 | 65* | -11 | -15 | 3 | 69
CCOC(=O)C1CCN(C(=O)CCS(=O)(=O)c2ccc3c(c2)CC(C)N3C(=O)CC)CC1 (centres undefined) | -18 | -2 | -10 | 3 | 1 | -62*
CCC1NC(=O)c2cccnc2-n2c1nc1ccc(F)cc1c2=O (centres undefined) | . | -2 | . | . | . | .
CCc1nc2c(OCc3ccc(Cl)cc3)cccn2c1N(C)C(=O)c1ccncc1 | . | -9 | . | . | . | .
O=C(O)c1nc(-c2ccccc2)n(-c2ccccc2)n1 | 17 | -2 | 8 | 17 | 0 | -7
CC(C)c1nnc(NC(=O)c2nc(S(=O)(=O)Cc3ccccc3F)ncc2Cl)s1 | . | . | . | . | -2 | -80*
CNc1ncnc(Sc2nc(N)nc3nc[nH]c23)c1[N+](=O)[O-] | . | 74* | . | . | . | .
Cn1cc(-c2coc3c(C(=O)NCc4ccco4)cccc23)cn1 | . | -4 | . | . | . | .
Cc1ccc(-n2ncc3c(N4CCCC4)ncnc32)c(C)c1 | . | 4 | -28 | -6 | -3 | 17
CN1C=C/C(=C\c2cc[n+](C)c3ccccc23)c2ccccc21 | . | 26 | 33 | 37 | 17* | 0
COc1ccc(CC(N)c2csc(NC(=O)c3cc(C(C)(C)C)oc3C)n2)cc1 (centres undefined) | . | 41 | . | . | . | .
CC(C)CCNC(=O)CN(C(=O)CCC(=O)Nc1nccs1)c1ccc2c(c1)OCCO2 | . | -6 | . | . | 5 | -62*
CC(c1ccccc1)N1C(=O)c2cccnc2C1=O (centres undefined) | . | 0 | . | . | -5 | -2
COc1ccc(NC(=O)Nc2cc(C)ccn2)cc1 | . | 59* | . | . | . | .
COc1cccc(CN(C)C(=O)C2CCCN(C(=O)c3ccc(Cl)cc3)C2)c1 (centres undefined) | . | -18 | . | . | . | .
CCOC(=O)N1CCN(C(=O)c2ccc(Cn3c(=S)[nH]c4ccc(Br)cc4c3=O)cc2)CC1 | . | 53* | . | . | 0 | -15
O=C(CCc1ccccc1)c1ccc2c(c1)OCCCO2 | 4 | 6 | -26 | -2 | -4 | 27
CCOc1ccccc1CNC(=O)C1CCN(c2nnc(C)c3c(C)n(-c4ccc(C)cc4)nc23)CC1 | . | 71* | . | . | 10 | 11
CC(C)Nc1nc(Nc2ccccc2Cl)c2sccc2n1 | . | 2 | . | . | . | .
COc1cc(/C=N/NC(=O)c2cc(-c3cccc(OC(C)C)c3)nc3ccccc23)ccc1O | . | 53* | . | . | . | -5
CCCNC(=O)c1cccc(COCC(F)(F)F)c1 | . | -9 | 2 | 11 | 2 | -63*
Cc1nnc(NC(=O)c2nc(S(=O)(=O)Cc3ccccc3C)ncc2Cl)s1 | . | 97* | . | . | 1 | -77*
